Assay [1] is described as follows: BSK_hDFCGF_SRB: Viability Assessment in the BioMAP Diversity Plus: hDFCGF Assay (AID 2283061).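 Note: cells exposed to compound for 24 h before the read.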 The note with it: primary human foreskin fibroblasts. Put shortly:
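Human foreskin primary fibroblasts were treated with compound and assessed 24 h after dosing. Total protein was measured by sulforhodamine B staining (0.1% SRB after 10% TCA fixation, 560 nm read) as a cytotoxicity marker, with bidirectional fitting against DMSO baseline.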

Read-out in assay [2]: TIMP metallopeptidase inhibitor 1 (TIMP1), TIMP1 (gene 7076)
Description: BSK_hDFCGF_TIMP1: BioMAP Diversity Plus: hDFCGF Assay for TIMP metallopeptidase inhibitor 1 (TIMP1) Biomarker Activity (AID 2283062). The note with it: primary human foreskin fibroblasts; actives raise or lower the signal. Put shortly:
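Primary human foreskin fibroblasts in the hDFCGF system were dosed with compound for 24 h, then TIMP-1 was measured by ELISA. Activity was fitted bidirectionally relative to DMSO control; parallel SRB staining assessed cytotoxicity.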

Read-out in assay [3]: Monokine induced gamma interferon (MIG), CXCL9 (gene 4283)
Description: BSK_hDFCGF_MIG: BioMAP Diversity Plus: hDFCGF Assay for Monokine induced gamma interferon (MIG) Biomarker Activity (AID 2283063). The note with it: primary human foreskin fibroblasts; actives raise or lower the signal. The method in brief: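 ELISA read-out of MIG from primary human dermal fibroblasts 24 h post-dosing. Gain or loss of signal fitted bidirectionally, DMSO as baseline.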

Read-out in assay [4]: Matrix Metallopeptidase 1 (MMP1), MMP1 (gene 4312)
Description: BSK_hDFCGF_MMP1: BioMAP Diversity Plus: hDFCGF Assay for Matrix Metallopeptidase 1 (MMP1) Biomarker Activity (AID 2283064). The note with it: primary human foreskin fibroblasts; actives raise or lower the signal. Put shortly:
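hDFCGF primary fibroblasts (human foreskin); chemical added; 24 h; MMP1 by ELISA; bidirectional fit vs DMSO.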

Read-out in assay [5]: Vascular cell adhesion molecule 1 (VCAM1), VCAM1 (gene 7412)
Description: BSK_hDFCGF_VCAM1: BioMAP Diversity Plus: hDFCGF Assay for Vascular cell adhesion molecule 1 (VCAM1) Biomarker Activity (AID 2283065). The note with it: primary human foreskin fibroblasts; actives raise or lower the signal. The method in brief: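 Primary human foreskin fibroblasts (hDFCGF system) were dosed with chemical and VCAM-1 was measured by ELISA 24 h later. Bidirectional curve fitting used DMSO as negative control and activity baseline.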

Read-out in assay [6]: Plasminogen activator inhibitor-1 (PAI1), SERPINE1 (gene 5054)
Description: BSK_hDFCGF_PAI1: BioMAP Diversity Plus: hDFCGF Assay for Plasminogen activator inhibitor-1 (PAI1) Biomarker Activity (AID 2283066). To be noted: primary human foreskin fibroblasts; actives raise or lower the signal. The method in brief: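 Primary dermal fibroblasts (human foreskin), hDFCGF system; compound 24 h; PAI-1 by ELISA; bidirectional fit vs DMSO control.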

Read-out in assay [7]: Intercellular Adhesion Molecule 1 (ICAM1), ICAM1 (gene 3383)
Description: BSK_KF3CT_ICAM1: BioMAP Diversity Plus: KF3CT Assay for Intercellular Adhesion Molecule 1 (ICAM1) Biomarker Activity (AID 2283067). The note with it: primary human keratinocytes with fibroblasts; actives raise or lower the signal. The method in brief:
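Human keratinocyte plus foreskin fibroblast primary co-culture was exposed to chemical for 24 h. ICAM-1 was then quantified by ELISA, and the data were fit bidirectionally against DMSO as the negative control and baseline.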

Read-out in assay [8]: Interferon-gamma inducible Protein 10 (IP10), CXCL10 (gene 3627)
Description: BSK_KF3CT_IP10: BioMAP Diversity Plus: KF3CT Assay for Interferon-gamma inducible Protein 10 (IP10) Biomarker Activity (AID 2283068). The note with it: primary human keratinocytes with fibroblasts; actives raise or lower the signal. Put shortly: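 Human keratinocyte plus foreskin fibroblast primary co-culture exposed to test chemical for 24 h; IP-10 measured by ELISA. Concentration-response fitted bidirectionally against DMSO control as baseline.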

The nature of assay [9]: BSK_KF3CT_SRB: Viability Assessment in the BioMAP Diversity Plus: KF3CT Assay (AID 2283069).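 Note: fitted for both signal gain and loss against DMSO baseline.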 The note with it: primary human keratinocytes with fibroblasts. Put shortly:
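Keratinocytes co-cultured with foreskin fibroblasts (human primary); chemical added, 24 h; fix 10% TCA, stain 0.1% SRB, A560. Bidirectional fit vs DMSO.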

Read-out in assay [10]: Interleukin-1 alpha (IL1a), IL1A (gene 3552)
The assay can be described thus: BSK_KF3CT_IL1a: BioMAP Diversity Plus: KF3CT Assay for Interleukin-1 alpha (IL1a) Biomarker Activity (AID 2283070). The note with it: primary human keratinocytes with fibroblasts; actives raise or lower the signal. The method in brief:
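Chemicals were dosed onto co-cultured human keratinocytes and foreskin fibroblasts, IL-1a was quantified by ELISA at 24 h, and activity was fitted in both directions relative to DMSO controls.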

Read-out in assay [11]: TIMP metallopeptidase inhibitor 2 (TIMP2), TIMP2 (gene 7077)
The assay can be described thus: BSK_KF3CT_TIMP2: BioMAP Diversity Plus: KF3CT Assay for TIMP metallopeptidase inhibitor 2 (TIMP2) Biomarker Activity (AID 2283071). To be noted: primary human keratinocytes with fibroblasts; actives raise or lower the signal. Put shortly: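 Cells: human keratinocytes co-cultured with foreskin fibroblasts. Treat with chemical, 24 h. Measure TIMP-2 by ELISA; fit curves bidirectionally vs DMSO baseline.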

Read-out in assay [12]: Transforming growth factor beta 1 (TGFb1), TGFB1 (gene 7040)
Description: BSK_KF3CT_TGFb1: BioMAP Diversity Plus: KF3CT Assay for Transforming growth factor beta 1 (TGFb1) Biomarker Activity (AID 2283072). To be noted: primary human keratinocytes with fibroblasts; actives raise or lower the signal. The method in brief: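 Primary human skin cells (keratinocytes, foreskin fibroblasts) were co-cultured, exposed to test chemical and sampled at 24 h. TGF-b1 levels were measured by ELISA and fitted bidirectionally relative to DMSO.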

Read-out in assay [13]: C-C motif chemokine 2 (Homo sapiens) (UniProt P13500)
The assay can be described thus: BSK_KF3CT_MCP1: BioMAP Diversity Plus: KF3CT Assay for Monocyte Chemoattractant Protein 1 (MCP1/CCL2) Biomarker Activity (AID 2283073). The note with it: primary human keratinocytes with fibroblasts; actives raise or lower the signal. The method in brief: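 Human keratinocyte plus foreskin fibroblast primary co-culture exposed to chemical for 24 h. MCP-1 levels measured by ELISA. Bidirectional curve fitting relative to DMSO negative control as baseline.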

Read-out in assay [14]: Matrix Metallopeptidase 9 (MMP9), MMP9 (gene 4318)
The assay can be described thus: BSK_KF3CT_MMP9: BioMAP Diversity Plus: KF3CT Assay for Matrix Metallopeptidase 9 (MMP9) Biomarker Activity (AID 2283074). The note with it: primary human keratinocytes with fibroblasts; actives raise or lower the signal. Put shortly: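 Human keratinocyte/foreskin fibroblast co-culture; compound added; 24 h; MMP-9 by ELISA; bidirectional fit vs DMSO baseline.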

Read-out in assay [15]: urokinase plasminogen activator (uPA), PLAU (gene 5328)
Description: BSK_KF3CT_uPA: BioMAP Diversity Plus: KF3CT Assay for urokinase plasminogen activator (uPA) Biomarker Activity (AID 2283075). The note with it: primary human keratinocytes with fibroblasts; actives raise or lower the signal. Put shortly:
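ELISA readout of uPA, analyzed for signal gain or loss relative to DMSO, from a human primary keratinocyte–foreskin fibroblast co-culture measured 24 h after chemical treatment.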

Read-out in assay [16]: E-selectin (Homo sapiens) (UniProt P16581)
Description: BSK_LPS_Eselectin: BioMAP Diversity Plus: LPS Assay for Eselectin Biomarker Activity (AID 2283077). To be noted: primary human HUVEC with PBMC; actives raise or lower the signal. The method in brief:
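Human umbilical vein endothelial cells co-cultured with peripheral blood mononuclear cells under LPS stimulation; E-selectin measured by ELISA 24 h after chemical dosing. Activity fitted bidirectionally against DMSO as negative control and baseline.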

Read-out in assay [17]: Interleukin-8 (IL8), CXCL8 (gene 3576)
Description: BSK_LPS_IL8: BioMAP Diversity Plus: LPS Assay for Interleukin-8 (IL8) Biomarker Activity (AID 2283078). The note with it: primary human HUVEC with PBMC; actives raise or lower the signal. Put shortly:
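Human umbilical vein endothelial cells co-cultured with PBMC were stimulated with LPS; IL-8 levels were measured by ELISA 24 h after chemical dosing. Activity was fitted bidirectionally against DMSO as negative control and baseline.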

Assay [18] can be described thus: BSK_LPS_SRB: Viability Assessment in the BioMAP Diversity Plus: LPS Assay (AID 2283079).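 Note: total protein by sulforhodamine B absorbance as a cytotoxicity measure; measured one day after compound addition; fitted in both directions against DMSO so loss or gain of signal counts.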 To be noted: primary human HUVEC with PBMC. Put shortly: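 Human umbilical vein endothelial cells co-cultured with PBMC (LPS system) were dosed for 24 h. Total protein was stained with 0.1% sulforhodamine B after 10% TCA fixation, read at 560 nm, and fitted bidirectionally against DMSO baseline.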

Read-out in assay [19]: Interleukin-1 alpha (IL1a), IL1A (gene 3552)
The assay can be described thus: BSK_LPS_IL1a: BioMAP Diversity Plus: LPS Assay for Interleukin-1 alpha (IL1a) Biomarker Activity (AID 2283080). To be noted: primary human HUVEC with PBMC; actives raise or lower the signal. Put shortly:
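Human umbilical vein endothelial cells co-cultured with peripheral blood mononuclear cells were LPS-stimulated and exposed to test chemicals for 24 h. IL-1 alpha was quantified by ELISA, with bidirectional curve fitting against DMSO as the negative control and baseline.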

Read-out in the next assay: CD40, CD40 (gene 958)
The assay can be described thus: BSK_LPS_CD40: BioMAP Diversity Plus: LPS Assay for CD40 Biomarker Activity (AID 2283076). To be noted: primary human HUVEC with PBMC; actives raise or lower the signal. The method in brief: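 Primary human umbilical vein endothelial cells co-cultured with peripheral blood mononuclear cells, LPS-stimulated, were dosed with chemical and read 24 h later. CD40 levels were measured by ELISA and fitted bidirectionally against DMSO as negative control and baseline.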

Structures are written as SMILES. Calls of active or inactive are those of the source. Rule for the calls: active = hit-call score of the fitted dose curve at least 0.9, where 1 is the maximum; inactive = score below 0.9.

Sequence of E-selectin (Homo sapiens) (P16581 whole entry, looked up): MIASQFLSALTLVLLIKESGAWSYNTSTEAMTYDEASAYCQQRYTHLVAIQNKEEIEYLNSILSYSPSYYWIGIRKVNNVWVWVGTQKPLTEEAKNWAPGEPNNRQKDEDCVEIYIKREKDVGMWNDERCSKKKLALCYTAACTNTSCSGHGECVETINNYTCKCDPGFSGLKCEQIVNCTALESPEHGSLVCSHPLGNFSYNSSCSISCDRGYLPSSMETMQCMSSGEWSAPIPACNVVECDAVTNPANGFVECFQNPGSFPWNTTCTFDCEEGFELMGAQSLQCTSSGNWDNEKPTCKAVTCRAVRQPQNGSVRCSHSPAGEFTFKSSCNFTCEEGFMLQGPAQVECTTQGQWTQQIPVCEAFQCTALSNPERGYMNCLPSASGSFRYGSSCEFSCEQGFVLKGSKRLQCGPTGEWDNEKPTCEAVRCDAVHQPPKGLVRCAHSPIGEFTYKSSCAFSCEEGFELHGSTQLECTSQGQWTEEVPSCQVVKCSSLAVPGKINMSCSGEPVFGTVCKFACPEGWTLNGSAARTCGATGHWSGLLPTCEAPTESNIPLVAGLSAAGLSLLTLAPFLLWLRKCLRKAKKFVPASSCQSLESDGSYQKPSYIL

For the compound `Cc1cc(-c2ccc(N)c(C)c2)ccc1N`, the result in [1], in [2], in [3], in assay [4], in assay [5] and in [6] was inactive. For the same compound, the outcome in assay [7], in assay [8], in assay [9], in [10], in assay [11] and in [12] was inactive. In addition, the outcome in [13], in assay [14], in assay [15], in [16], in [17] and in assay [18] was inactive. Besides, the result in assay [19] was inactive.

Turning to `Cc1ccc(O)c(C)c1`, the result in assay [1], in assay [2], in [3], in assay [4], in assay [5] and in assay [6] was inactive. Besides, the outcome in assay [7], in assay [8], in [9], in assay [10], in assay [11] and in assay [12] was inactive. Also, the result in assay [13], in assay [14], in assay [15], in [16], in assay [17] and in assay [18] was inactive. Further, the outcome in [19] was inactive. For the same compound, the AC50 with CD40, CD40 (gene 958) is 11.6 µM (active).

In the case of `Cc1cccc([N+](=O)[O-])c1`, the result in assay [1], in assay [2], in assay [3], in assay [4], in assay [5] and in assay [6] was inactive. The result in assay [7], in assay [8], in assay [9], in assay [10], in [11] and in assay [12] was inactive. Moreover, the outcome was “inactive” in assay [14]; “inactive” in assay [15]; “inactive” with CD40, CD40 (gene 958); “inactive” in [16]; “inactive” in assay [17]; “inactive” in assay [18]. The outcome in [19] was inactive.

Regarding `CCCCCCOC(=O)c1ccccc1C(=O)OCCCCCC`, the outcome in assay [1], in assay [2], in [3], in [4], in [5] and in assay [6] was inactive. Also, the result in assay [7], in assay [8], in assay [9], in assay [10], in [11] and in assay [12] was inactive. Moreover, the outcome was “inactive” in assay [14]; “inactive” in assay [15]; “inactive” with CD40, CD40 (gene 958); “inactive” in [16]; “inactive” in [18]; “inactive” in [19]. For the same compound, the AC50 in [17] was 20 µM (active).

With `Cc1ccccc1O`, the outcome in assay [1], in assay [2], in assay [3], in assay [4], in [6] and in assay [7] was inactive. Also, the outcome in assay [8], in assay [9], in assay [10], in assay [11], in assay [12] and in assay [13] was inactive. The outcome was “inactive” in assay [14]; “inactive” in assay [15]; “inactive” in the assay with CD40, CD40 (gene 958); “inactive” in assay [16]; “inactive” in assay [17]; “inactive” in assay [18]. Further, the result in assay [19] was inactive.

For `C[C@]12CCC(=O)C=C1CC[C@@H]1[C@@H]2CC[C@]2(C)C(=O)CC[C@@H]12`, the result in assay [1], in assay [2], in assay [3], in assay [4], in assay [5] and in assay [6] was inactive. Moreover, the result in [7], in [8], in assay [9], in assay [10], in assay [11] and in [12] was inactive. Also, the outcome in [13] was “inactive”; in [14], “inactive”; in assay [15], “inactive”; with CD40, CD40 (gene 958), “inactive”; in assay [16], “inactive”; in assay [17] it was “inactive”. Further, the outcome in [18] and in assay [19] was inactive.

Values taken from PubChem BioAssay (EPA / NIEHS).
